TDP1 cell noCPT: qHTS for Inhibitors of human tyrosyl-DNA phosphodiesterase 1 (TDP1): qHTS in cells in absence of CPT | Potency, µM (series often up to 46.2 µM), for the others: at the top dose activity change, negative = growth inhibition, usual class: inhibitors | 420,000 tested, 15% active | DT40 Tdp1-/- hTDP1 cells, no CPT, ATP luminescence, 48 h; also: potency is read from the fitted curve at half-maximal effect; nearly all actives have a fitted effect of over 55% in size
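Stably hTDP1-transfected Tdp1-null chicken DT40 cells were treated with library compounds minus camptothecin and grown for at least 48 hr at 37 °C, after which cellular ATP was quantified by luminescence.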
HT1080-NT tox: qHTS for induction of synthetic lethality in tumor cells producing 2HG: qHTS for the HT-1080-NT fibrosarcoma cell line; 360,000 tested, 1.6% active; Potency, µM (top dose mostly 46.1 µM), for the others: at the top dose activity, negative = less viability, actives largely listed as cytotoxic; AID 686970, 2013; HT-1080-NT fibrosarcoma viability, CellTiter-Glo ATP luminescence, 48 h;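 also: NT is the 2HG producing partner of a matched IDH1 knockdown line; potency is read from the fitted curve at half-maximal effect; 0% = DMSO-treated cells and -100% = media-only wells without cells; nearly all actives have a fitted effect of over 55% in size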
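750 cells/well, RPMI + 5% FBS; 2 h settle, compound pin-transfer, 48 h at 37 degrees C. CellTiter-Glo 10 min RT, luminescence. Normalized to DMSO and media-only wells.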
DT40 TDP1 CPT: qHTS for Inhibitors of human tyrosyl-DNA phosphodiesterase 1 (TDP1): qHTS in cells in presence of CPT; chicken DT40 Tdp1-/-;hTDP1 cells + 20 nM CPT, ATP luminescence, 48 h; 420,000 tested, 12% active; Potency, µM (titrated, usually from 46.2 µM), for the others: at the top dose activity change, negative = growth inhibition, actives largely listed as inhibitors; also: potency is read from the fitted curve at half-maximal effect; nearly all actives have a fitted effect of over 55% in size
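Cell growth measured by CellTiter-Glo luminescence after a minimum 48 h, 37 C compound exposure with 20 nM CPT in Tdp1-knockout DT40 cells stably expressing hTDP1, seeded 400/well; qHTS titration format.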
HT1080 IDH1KD tx: qHTS for induction of synthetic lethality in tumor cells producing 2HG: qHTS for the HT-1080-IDH1KD cell line | HT-1080 IDH1 knockdown viability, ATP luminescence, 48 h | Potency, µM (series often up to 46.1 µM), for the others: top-dose activity, negative = toxicity, actives largely listed as cytotoxic | 360,000 tested, 2% active;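 also: potency is read from the fitted curve at half-maximal effect; 0% = DMSO wells and -100% = cell-free medium wells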
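% activity derives from luminescence (CellTiter-Glo), normalised to DMSO and no-cell wells. HT-1080-IDH1KD cells, 750/well, had 48 h compound exposure at 37 °C.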
IL-1B inflam inh: qHTS for Inhibitors of Inflammasome Signaling: IL-1-beta AlphaLISA Primary Screen | THP-1 LPS/ATP IL-1B secretion, AlphaLISA, 16 h; stronger effect = lower value | activity change, % at 57.5 µM | 360,000 tested, 4.7% active; in the data active = activity change below about -50%; inconclusive = mostly about -30% to -49%
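Secreted IL-1B measured by AlphaLISA bead assay after 16 h compound exposure of THP-1 cells; compounds (final up to 57.5 uM) added 1 h before LPS (250 ng/mL) and ATP (1.25 mM) stimulation; lower signal means less secretion.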
* = called active by the depositor; i = inactive; ? = inconclusive; / = no result given; [ ] = dose if it differs, or a comment. A selection: hits, their analogues and other compounds. The true share with any hit is near 19%. Unless noted, calls follow the shape of the dose curve; as a rule, active = well fitted curve in the direction sought with a large enough effect; inconclusive = small, poorly fitted or top-dose-only effect, or another doubt; inactive = no such curve, though single readings can be large; an effect the other way counts as inactive or inconclusive. Unless noted, % is scaled to controls: 0 for no effect and ±100 for the full control effect.

SMILES	TDP1 cell noCPT	HT1080-NT tox	DT40 TDP1 CPT	HT1080 IDH1KD tx	IL-1B inflam inh
Cn1c(=O)c2cc(C(=O)NCCCN3CCN(c4cccc(Cl)c4)CC3)sc2c2ccccc21	2.9µM*	/	?	/	/
N#CCCN(Cc1ccccc1)C(C(=O)NC1CCCCC1)c1ccnc2ccccc12 (centres undefined)	?	6%	?	5%	?
O=C(O)COc1cccc(NC(=O)c2ccccc2)c1	-15%	-1%	-24%	0%	-13
COc1ccc2c(c1)c(C(C)=O)c(C)n2CCc1ccc(OC)c(OC)c1	-13%	4%	-3%	1%	-4
Cc1ccc(NC(=O)CN(C)C2CCCCC2)cc1Br	18µM*	-19%	?	-18%	-12
Cc1cc(C(=O)CSc2nnc(-c3ccc4c(c3)OCO4)o2)c(C)n1-c1ccc(F)cc1	-2%	14%	-12%	1%	43
Cc1ccccc1Oc1ccc2c(c1)[C@@H]1C[C@H](N(C)C(=O)Nc3cc(Cl)cc(Cl)c3)[C@H]([C@H](C)O)C(=O)N1CC2	18µM*	-11%	?	-15%	?
Cn1cc(S(=O)(=O)N2CCc3ccccc32)cc1C(=O)Nc1ccc(Cl)cc1	26µM*	-25%	26µM*	-14%	-7
COCCOC(=O)c1c(C)oc2ccc(NS(=O)(=O)c3ccc(C(=O)O)cc3)cc12	-27%	3%	-2%	1%	0
CCCCCOC(=O)Cn1c(N2CCCCCC2)nc2c1c(=O)[nH]c(=O)n2C	?	-1%	-25%	-6%	6
COc1ccc(C(=O)NC2CC2)cc1OC1CCN(Cc2ccccc2)CC1	5%	1%	3%	8%	i
COc1ccc(CN2C(=O)CC(C(=O)NCCc3ccc(S(N)(=O)=O)cc3)SC2=Nc2ccccc2)cc1 (centres undefined)	?	-9%	?	-6%	29
Cc1[nH]c(C)c(S(=O)(=O)NCc2ccc(OC(C)C)cc2)c1C(=O)N1CCCC1	-2%	-3%	-23%	1%	0
CCNC(=O)C1(C)CCN(C(=O)C(c2ccccc2)c2ccccc2)C1 (centres undefined)	-9%	25%	3%	8%	8
O=[N+]([O-])c1ccc(CSC2=NCCS2)cc1	2%	7%	6%	4%	-4
O=C(CCS(=O)(=O)c1ccc(Cl)cc1)Nc1nnc(-c2cccs2)o1	16µM*	-28%	16µM*	-17%	-17
COCCNC(=O)CN1C(=O)CCn2nc(-c3cn(C)c4ccccc34)cc21	39%	/	-24%	/	/
CCN(c1cccc(C)c1)S(=O)(=O)c1ccc(N2CCCCS2(=O)=O)cc1	23µM*	/	13µM*	/	/
Cc1ccc2nc(N3CCC(C(=O)N4CCN(c5cccc(Cl)c5)CC4)CC3)[nH]c2c1	8.2µM*	/	13µM*	/	/
Cc1ccc(C)c(S(=O)(=O)Nc2cc(SCC(=O)O)c(O)c3ccccc23)c1	6.5µM*	23µM*	5.8µM*	18µM*	-98*
COC(=O)NCc1cccc(CNC(=O)OC)c1	5%	13%	-1%	10%	11
CC(=O)N1c2ccc(S(=O)(=O)N3CCC(C(=O)Nc4cccc(F)c4)CC3)cc2CC1C (centres undefined)	?	-27%	16µM*	-13%	-1
COCCn1nnnc1C(C(C)C)N1CCSCC1 (centres undefined)	13%	0%	-6%	8%	14
COC(=O)c1ccccc1NC(=O)c1cnn2c(C(F)F)cc(C3CC3)nc12	15µM*	?	?	?	-9
COc1ccc(-c2[nH]ncc2CNCCc2ncccc2C)cc1F	-25%	0%	-3%	0%	-8
SMILES	TDP1 cell noCPT	HT1080-NT tox	DT40 TDP1 CPT	HT1080 IDH1KD tx	IL-1B inflam inh
COc1ccc(-c2c(C#N)c(N)nc3c2CCc2ccccc2-3)cc1OC	7.3µM*	?	8.2µM*	21µM*	0
COC(=O)CC(NC1CCN(c2nc(C)c3cc4c(cc3n2)CCC4)CC1)C(=O)OC (centres undefined)	2%	/	14%[9.04 µM]	/	/
C[C@@]12C(=O)Nc3ccc(F)cc3C(=O)N1[C@H]1c3ccccc3OC[C@@H]1[C@@H]2c1ccccc1	-10%	-10%	?	-4%	?
CCOC(=O)COc1ccc(Br)cc1/C=C/c1[nH]c(=O)[nH]c(=O)c1[N+](=O)[O-]	?	18µM*	-3%	?	-63*
Nc1c(C(=O)NCc2ccccc2)c2nc3ccccc3nc2n1CCCN1CCOCC1	-80%	?	?	?	-29
COc1ccc(NC(=O)COc2ccc(/C=N/O)cc2OC)cc1	12µM*	?	?	6%	-16
CC1=C(c2ccc(C)cc2)S(=O)(=O)NC1=NCc1ccccc1Cl	21µM*	/	23µM*	/	/
CCCC(=O)NC(Nc1cc(C(F)(F)F)ccc1Cl)C(Cl)(Cl)Cl (centres undefined)	18µM*	?	18µM*	?	-3
COCC(=O)N(Cc1ccc(OC)cc1)Cc1nc2ccccc2c(=O)[nH]1	-3%	1%	-1%	11%	6
O=C1C(=O)N(c2nccs2)C(c2ccccc2F)/C1=C(\O)c1ccc2c(c1)OCCO2 (centres undefined)	16µM*	?	?	?	-1
CC(C)[C@@H]1Cc2[nH]c(=O)[nH]c(=O)c2[C@H](c2ccc(F)cc2)O1	-6%	14%	-6%	9%	0
CN(CC(=O)Nc1ccc(Cl)c(C(F)(F)F)c1)C(=O)c1ccc(OCC2CCCO2)cc1 (centres undefined)	16µM*	-15%	18µM*	?	-22
O=C(C[n+]1cccc2ccccc21)c1ccc(Cl)cc1	-13%	-7%	-22%	-25%	-2
CC(=O)c1cc2c(cc1NC(=O)CN1Cc3ccccc3C1=O)OCO2	5%	-4%	-9%	-1%	-8
CCCN(CCC)S(=O)(=O)c1ccc(C(=O)Nc2cccc(-c3nc4ccccc4[nH]3)c2)cc1	4.6µM*	/	4.6µM*	/	/
CN1CCc2c(sc3nc(SCC(N)=O)n(-c4ccc(Cl)cc4)c(=O)c23)C1	23µM*	-1%	?	0%	10
COc1cccc(/C=C2\SC(=S)NC2=O)c1OS(=O)(=O)c1ccc(NC(C)=O)cc1	-21%	0%	-9%	-17%	15
COc1cccc(-c2nc(NCc3ccccc3)c3ccccc3n2)c1	16µM*	/	?	/	/
CCCOc1ccc(F)cc1-c1cc(C(=O)NCCOC)[nH]n1	-26%	?	-20%	25%	-1
